The whole screen tested about 320,000 compounds, of which about 2,100 (0.66%) were called active. Not shown: some 53% with an inconclusive outcome. Calls follow the shape of the dose curve; as a rule, active = well fitted inhibition curve with a large enough effect in the signal ratio, with a control signal flat (not every such curve was filed as active); inconclusive = small, poorly fitted or top-dose-only effect, or effect the other way, or a change in a side signal; inactive = flat fitted curve, though single readings scatter; the % refers to the signal ratio. The entries come from a sample that favours actives as a whole.
Potency is read from the fitted curve at half-maximal effect.

This test can be described thus: qHTS Assay for Lipid Storage Modulators in Drosophila S3 Cells.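 As to cell number change: cells counted by Cell Tracker Red CMTPX staining in the red channel.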 As to lipid storage change, negative = inhibition: % is scaled to controls: 0 for no effect and ±100 for the full control effect. The note with it: BODIPY lipid droplet fluorescence, 18-24 h, cells fed with added oleic acid; cell number change: measured here: cell count max response; series mostly up to 46.1 µM. Put shortly:
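Drosophila S3 cells loaded with oleic acid (400 uM, as added) and compounds at several concentrations; lipid droplets imaged by 488-nm laser-scanning cytometry, 500–530 nm intensity and object ratio to cell channel. Percent activity normalized to 20 uM Triacsin C.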
(Quantitative high-throughput screening tests each substance at several concentrations.)
On to `C=Cc1ccc(COC(=O)c2cn(CC)c3nc(C)ccc3c2=O)cc1`, for which the Potency result is “inactive”.
For `CC(C)c1cc(C(=O)O)c2cnn(C(C)C)c2n1`, the Potency result is “inactive” and the cell number change is -20.5%.
For `CCOC(=O)CCN` the same measures were “inactive” and 3.17%.
For the compound `CCN1CCN(CCNC(=O)c2ccc(CS(=O)c3ccc(Cl)cc3)o2)CC1` (stereo not given), the Potency result was “inactive”.
On to `Cc1cc(C(c2nnnn2Cc2ccccc2)N2CCOCC2)c(C)n1-c1ccc2c(c1)OCO2` (stereo not given), for which the Potency entry is “inactive” and the cell number change is -6.63%.
For `C#CCOc1ccc(C2C3=C(CC(C)(C)CC3=O)N(CC(=O)O)C3=C2C(=O)CC(C)(C)C3)cc1` the same measures were “inactive” and -0.525%.
For `CCCOc1ccc(N2C(=O)CC(N3CCOCC3)C2=O)cc1` (stereo not given) the same measures were “inactive” and 5.36%.
On to `O=C(Nc1nc2c(Cl)cccc2s1)c1ccc([N+](=O)[O-])o1`, for which the Potency is 11.6 µM (active) and the cell number change was -16.1%.
For `COc1ccc(CCN(C)CC(O)COC(c2ccc(F)cc2)c2ccc(F)cc2)cc1OC` (stereo not given) the same measures were “inactive” and -8.84%.
For `Cn1c(CNC(=O)c2ccc3c(c2)OCO3)nnc1SCC(=O)Nc1ccccc1F` the same measures were “inactive” and 3.42%.
For `CCc1ccc(NC(=O)c2ccc(NC(=O)C3CCCO3)cc2)cc1` (stereo not given) the same measures were “inactive” and 8.55%.
For `O=C(/C=C/c1cn(-c2ccccc2)nc1-c1cccnc1)N1CCCC1`, the Potency result was “inactive” and the cell number change worked out at -19.7%.
Consider `N#Cc1ccsc1NC(=O)CN(Cc1ccccc1)Cc1ccccc1`, for which the Potency entry was “inactive” and the cell number change is -9.01%.
Regarding `COc1cc(/C=C2\C(=N)N3N=CSC3=NC2=O)ccc1OS(=O)(=O)c1ccccc1`, the Potency is 2.06 µM (active) and the cell number change worked out at -21.2%.
With `CCc1nc(SCC(=O)Nc2ccccc2)c2c(=O)n(C)c(=O)n(C)c2n1`, the Potency was 7.31 µM (active) and the cell number change was determined as -27.3%.
For `Cc1ccc(CSCC(=O)NCc2ccco2)cc1`, the Potency entry was “inactive” and the cell number change is 14.7%.
For `Cc1ccc(NS(=O)(=O)c2cc(C(=O)O)ccc2Cl)cc1` the same measures were 2.31 µM (active) and -3.53%.
With `Cc1cccc(N2CCN(C(=O)C(Cc3ccccc3)NC(N)=O)CC2)c1C` (stereo not given), the Potency entry is “inactive” and the cell number change was -3.7%.
For `O=C(NCCCNC(=O)c1ccccc1Br)c1ccccc1Br` the same measures were “inactive” and -12.7%.
For `CC(C)(C)c1cc(S(=O)(=O)CCc2ccncc2)cc(C(C)(C)C)c1F` the same measures were “inactive” and -5.56%.
Turning to `O=[N+]([O-])c1cc(N=Nc2ccc3ccccc3c2)ccc1O`, the Potency entry is “inactive” and the cell number change was -8.5%.
Take `CC(C)c1ccc(NC2CCCN(C(=O)c3ccccc3-c3ncc[nH]3)C2)cc1` (stereo not given): the Potency entry was “inactive” and the cell number change was -18.8%.
For `Fc1cccc(COc2ccccc2CNc2ccccc2)c1` the same measures were “inactive” and -10%.
Take `Cc1c(C(=O)NCC2CCCO2)oc2ccc(S(=O)(=O)N3CC(C)CC(C)C3)cc12` (stereo not given): the lipid storage change, negative = inhibition is 16.1% [at 9.22 µM] (inactive).

The values are drawn from PubChem BioAssay AID2685 (National Center for Advancing Translational Sciences (NCATS), 2010).
